Compound activity (PubChem BioAssay)
TCR act: Activators of T cell receptors: qHTS campaign | Potency, µM (series often up to 9.22 µM), actives largely listed as activators | primary human leukocytes, anti-CD3, IL-2 HTRF, 48 h | 330,000 tested, under 10 active
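HTRF read-out of IL-2 secretion: europium cryptate donor excited at 320nm, d2 acceptor emission at 665nm. Cells were primary human leukocytes incubated 48 hr with compounds and a-CD3 beads, supplying TCR signal only.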
MBNL1 CUG block: qHTS Assay for Inhibitors of MBNL1-poly(CUG) RNA binding; Muscleblind-like protein 1 (Homo sapiens), Q9NR56; TR-FRET MBNL1-His/biotin-(CUG)12 binding, 665/545 ratio; Potency, µM (titrated, usually from 57.5 µM), actives largely listed as inhibitors; 280,000 compounds, 0.036% hits; active means well fitted inhibition curve with a large enough effect in the signal ratio, with a control signal flat, not every such curve was filed as active; inconclusive means small, poorly fitted or top-dose-only effect, or effect the other way, or a change in a side signal; inactive means no such curve, though single readings can be large or run the other way; the % refers to the signal ratio
Target sequence (Q9NR56 whole entry, looked up): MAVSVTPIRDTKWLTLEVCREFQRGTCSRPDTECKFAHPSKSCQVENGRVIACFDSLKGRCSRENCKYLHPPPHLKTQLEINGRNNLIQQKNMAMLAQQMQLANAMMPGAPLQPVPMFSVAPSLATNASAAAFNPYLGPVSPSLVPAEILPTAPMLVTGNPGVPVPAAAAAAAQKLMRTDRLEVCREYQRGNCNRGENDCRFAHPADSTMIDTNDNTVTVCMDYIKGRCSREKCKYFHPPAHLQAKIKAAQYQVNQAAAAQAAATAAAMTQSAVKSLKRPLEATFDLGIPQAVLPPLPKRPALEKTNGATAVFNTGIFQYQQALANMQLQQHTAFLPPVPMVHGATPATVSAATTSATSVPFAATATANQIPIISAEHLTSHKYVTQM
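Compound titration spanned 92 nM–58 uM against the MBNL1-His/biotin-(CUG)12 complex. After 60 min at room temperature with 5 nM streptavidin-XL665 and 0.055 ng/ul terbium anti-His, ratiometric 665/545 nm emission (Ex 340 nm) normalized to controls.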
Mito fusion act: qHTS Assay for Small Molecule Inhibitors of Mitochondrial Division or Activators of Mitochondrial Fusion | S. cerevisiae fusion-defective mutant growth rescue, CellTiterGlo 48 h | Potency, µM (series often up to 46.1 µM), usual class: activators | 320,000 compounds, 0.23% hits; further: nearly all actives have a fitted effect of over 45% in size
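Yeast fusion mutant, YPEG (non-fermentable carbon), compound, 48 h at 37C non-permissive; CellTiterGlo added, 10 min RT, luminescence read. Rescued growth = division inhibition.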
AT treatment: qHTS Assay for Identifying a Potential Treatment of Ataxia-Telangiectasia. Potency, µM (series often up to 57.5 µM), usual class: activators. 320,000 compounds, 0.19% hits. AID 485349, 2010. F2112 A-T fibroblasts, KAP-1 phosphorylation AlphaLISA; neocarzinostatin DNA damage 30 min before lysis; further: nearly all actives have a fitted effect of over 45% in size
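hTERT-immortalized A-T patient fibroblasts (F2112), 500 cells/well in OPTI-MEM, 1% FBS, got compounds for 60 min, then NCS for 30 min at 37C. Lysates were then assayed for phospho-KAP-1 by AlphaLISA (anti-pKAP1 donor, anti-KAP1 acceptor beads), 6 hr at 25C.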
GRP78 ERSR act: qHTS for Inducers of the Endoplasmic Reticulum Stress Response (ERSR) in Human Glioma: qHTS | U87-MG GRP78 promoter luciferase reporter, 16 h | Potency, µM, usual class: activators | 420,000 compounds, 0.02% hits; further: series mostly up to about 76 µM; nearly all actives have a fitted effect of over 35% in size
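ERSR induction read as luciferase luminescence (Bright-Glo, 10 min at room temperature) in stably transfected human U87-MG glioma cells exposed to compounds for 16 h, using GRP78 as sensor.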
ClpP mod: qHTS Assay for Activators of ClpP. 340,000 compounds, 1.9% hits. Potency, µM (highest dose often 57.5 µM). ATP-dependent Clp protease proteolytic subunit (Bacillus subtilis (strain 168)), P80244. purified B. subtilis ClpP, FRET peptide cleavage, 20 min. AID 651965, 2013; active means well fitted falling curve with a large enough effect; inconclusive means small, poorly fitted or top-dose-only effect; inactive means no such curve, though single readings can be large or run the other way; further: the source files actives as falling curves though it sought activators and does not explain the sign; nearly all actives have a fitted effect of over 65% in size
Target sequence (P80244 whole entry, looked up): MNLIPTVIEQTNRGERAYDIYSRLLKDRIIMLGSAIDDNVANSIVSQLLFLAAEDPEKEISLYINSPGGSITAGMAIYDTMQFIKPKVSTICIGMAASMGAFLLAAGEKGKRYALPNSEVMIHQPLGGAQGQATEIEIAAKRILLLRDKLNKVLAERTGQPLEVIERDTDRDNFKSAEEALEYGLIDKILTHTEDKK
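Purified B. subtilis ClpP, 10 microg/mL final in Tris/HCl pH8 with KCl, BSA, glycerol and Tween-20, cleaved an Abz/nitrotyrosine-quenched decapeptide. Fluorescence (ex 320, em 430) was read at 0 and 20 min at room temperature. Delta was normalized to 5.8 microM ADEP and DMSO/no-enzyme controls.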
A number is an active result; – = inactive; ? = inconclusive; · = no result given; ! = not active in a repeat. Hits are enriched below; roughly 1.8% of the tested compounds scored in any of these assays. Unless noted, the call rests on the fitted dose curve; in most records, active means well fitted curve in the direction sought with a large enough effect; inconclusive means small, poorly fitted or top-dose-only effect, or another doubt; inactive means no such curve, though single readings can be large; an effect the other way counts as inactive or inconclusive.

SMILES	TCR act	MBNL1 CUG block	Mito fusion act	AT treatment	GRP78 ERSR act	ClpP mod
COc1cc2nc(N3CCCN(C)CC3)nc(N(C)C)c2cc1OC	·	·	·	·	·	–
Cc1noc(C)c1CSc1ccccc1C(=O)O	–	–	–	–	–	·
CCCn1nc(NC(=O)C2CCCO2)c2cc3ccc(C)cc3nc21 (stereo unspecified)	–	–	–	25µM	–	·
CNC(=O)C1(C(F)(F)F)C/C(=C\Cc2ccccc2)CCCO1 (stereo unspecified)	·	·	·	·	–	·
CN(C)c1oc(-c2ccc(COc3ccccc3)o2)nc1C#N	·	·	·	·	–	31.6µM
Cc1cc(C)n(-c2nc(NCC(C)O)c3c4c(sc3n2)CCCC4)n1 (stereo unspecified)	–	–	–	–	–	32µM
Cc1ccc2c(c1)-c1ccccc1S(=O)(=O)N2	–	–	–	–	–	28.2µM
CN1CCN(c2ncnc3c2[nH]c2ccc(F)cc23)CC1	–	–	–	–	–	28µM
COc1ccc(C(=O)OCC(=O)Nc2ccccc2)cc1[N+](=O)[O-]	–	?	–	–	–	–
CC(C)CNc1oc(-c2ccco2)nc1C#N	–	–	–	–	–	18µM
COc1ccc(-c2nc(C#N)c(N3CCN(c4ccccc4)CC3)o2)cc1	–	–	–	–	–	–
COc1ccc(S(=O)(=O)N(CC(=O)N2CCC(C)CC2)c2ccc(C)cc2)cc1	·	·	·	·	–	–
C[C@]12CCC(=O)C=C1CC[C@@H]1[C@@H]2[C@@H](O)C[C@@]2(C)[C@H]1CC[C@]2(O)C(=O)COP(=O)(O)O	·	·	·	·	–	·
COc1cc2c(cc1OC)C1=NC(=O)CN1C(SCc1ccc(C)cc1)=N2	–	?	–	–	–	20µM
O=C(O)/C(=C\c1ccc(Cl)c([N+](=O)[O-])c1)c1ccc(S(=O)(=O)N2CCCCC2)s1	–	–	–	–	–	28µM
CCS(=O)(=O)c1ncc(Cl)c(C(=O)N2CCN(c3cccc(Cl)c3)CC2)n1	·	·	·	·	–	–
COc1ccc(C2CC(c3cccs3)=NN2c2ccc(C=O)cc2)cc1 (stereo unspecified)	–	–	22µM	25µM	–	–
Cc1c(C(=O)N2CCCC(c3ccccc3)C2)sc2ncnc(NCCc3ccccn3)c12 (stereo unspecified)	·	·	·	·	–	·
CN(C)c1ccc(C2=Cc3ccccc3C2)cc1	·	·	·	·	–	–
COc1cccc(C2CC(c3ccc(Br)cc3)=NN2C(=O)c2ccncc2)c1OC (stereo unspecified)	–	–	–	–	–	·
COCCNC(=O)c1cn(CCOC)c(=O)c2c1c1ccccc1n2C	–	–	–	–	–	–
COc1ccc(-c2c(C)oc3c(CN4CCN(CCO)CC4)c(O)ccc3c2=O)cc1OC	–	–	–	–	–	22µM
COc1ccc(CNC(=O)CSc2nc(-c3ccc(OC)cc3)cc(C(F)(F)F)n2)cc1	·	·	·	·	–	–
CCCCn1c(=O)c2[nH]c(C34CC5CC(CC3C5)C4)nc2n(CCCO)c1=O	·	·	·	·	–	·
Nc1ccc(C(=O)OCCCc2nc3ccccc3[nH]2)cc1	–	–	–	–	–	28µM
SMILES	TCR act	MBNL1 CUG block	Mito fusion act	AT treatment	GRP78 ERSR act	ClpP mod
Cc1o[nH]c(=O)c1CCC(N)C(=O)O (stereo unspecified)	·	·	·	·	–	·
CN(C)/[N+]([O-])=N/Oc1cc(F)c([N+](=O)[O-])cc1[N+](=O)[O-]	·	·	·	·	–	·
CC(C)C(=O)Nc1ccc2oc(-c3cc(F)c(F)cc3Cl)nc2c1	–	–	–	–	–	–
O=C(CO)NCCCOc1cccc(CN2CCCCC2)c1	·	·	·	·	–	·
CCOc1ccc2oc(-c3ccccc3)c(C(=O)N3CCN(C)CC3)c2c1	–	–	–	–	–	11.2µM
Cc1cc(N2CCOCC2)nc2ccc(NC(=O)C3CCC(C)CC3)cc12 (stereo unspecified)	–	–	–	–	–	14µM
c1ccc(CN2CCC3(CC2)Nc2ccccc2CO3)cc1	–	–	–	–	–	–
Cc1ccc(-c2cc(C(F)(F)F)n3nc(C(=O)Nc4sc5c(c4C#N)CCC(C)C5)cc3n2)cc1 (stereo unspecified)	·	·	·	·	–	–
CCOc1nc(-c2ccccc2)ccc1-c1noc(-c2ccco2)n1	–	–	–	–	–	35.5µM
O=C(C[n+]1ccc2ccccc2c1)c1ccc(F)cc1	·	·	·	·	–	–
CCCCc1nc(N2CCOCC2)c(C#N)c2c1COC(C)(C)C2	–	–	–	–	–	28.2µM
CCOC(=O)CSc1c(-c2ccc(Cl)cc2)[nH]c2ccccc12	–	–	?	–	–	–
CCOC(=O)COc1ccc2nsnc2c1Cl	–	?	–	–	–	35µM
COc1ccc2[nH]c(C)c(C(=O)CNc3nccs3)c2c1	·	·	·	·	–	–
O=[N+]([O-])c1ccc(O)c(-c2nn[nH]n2)c1	–	?	–	–	–	25.1µM
COc1ccc2c(c1)C1C=CCC1C(c1cc3c(cc1Br)OCO3)N2 (stereo unspecified)	–	–	–	–	–	–
C=CCSc1nc2ccccc2n1C(=O)/C=C/c1cc(OC)c(OC)c(OC)c1	–	–	–	·	?	–
Cc1ccccc1/C=C1\OC(=O)c2ccccc21	–	–	–	–	–	28µM
CC(O)(COc1ccccc1)c1ccc2c(c1)CN(C/C=C/c1ccco1)CCO2 (stereo unspecified)	·	·	·	·	–	·
CCN1CCN(CC(=O)c2cc(Cl)ccc2Cl)CC1	–	·	–	–	–	–
O=C(NCC(O)c1ccccc1)c1cccc(S(=O)(=O)N2CCOCC2)c1 (stereo unspecified)	–	–	–	–	–	32µM
O=S(=O)(Nc1cccc2ccccc12)N1CCCC1	–	–	–	–	–	28µM
CCOc1ccc(N=C(C)Nc2ccc(OCC)cc2)cc1	·	·	·	·	–	·
COc1ccc(OC)c(CN2CCCC(c3nc(-c4ccncc4)ncc3-c3ccccc3C)C2)c1 (stereo unspecified)	·	·	·	·	–	·
CC1(C)CC(N=c2cc(-c3ccccc3)oc3ccc(Cl)cc23)CC(C)(C)N1	–	?	–	–	–	–
CCOc1ccc2nc(N/C(N)=N/C(=S)Nc3ccc(C)c(C)c3)nc(C)c2c1	–	–	–	–	–	25µM
Cc1ccc(Cn2cc(S(=O)(=O)c3ccc(C)cc3)c(=O)c3cc(F)c(N4CCCC4)cc32)cc1	·	·	·	·	–	?
CCC(C)C(=O)Nc1nnc(-c2cccs2)s1 (stereo unspecified)	–	–	–	–	–	32µM
Oc1ccccc1C1NN=C(c2ccccc2)S1 (stereo unspecified)	·	–	–	–	–	7.08µM
